{"source": "PubChem BioAssay AID602440", "about": "(Sanford-Burnham Center for Chemical Genomics, 2012)", "note": "Among all 360,000 compounds or so, about 2,300 (0.64%) were called active. Cut-off read from the data, not from the text of the source: active = inhibition mostly above about 40% (no sharp cut-off); inactive = mostly below about 27%. Many of the other results were omitted from the sample, so actives are more common in it than they were."}
{"molecular_target": "Sentrin-specific protease 8 (Homo sapiens) (UniProt Q96LD8)", "sequence (Q96LD8 whole entry, looked up)": "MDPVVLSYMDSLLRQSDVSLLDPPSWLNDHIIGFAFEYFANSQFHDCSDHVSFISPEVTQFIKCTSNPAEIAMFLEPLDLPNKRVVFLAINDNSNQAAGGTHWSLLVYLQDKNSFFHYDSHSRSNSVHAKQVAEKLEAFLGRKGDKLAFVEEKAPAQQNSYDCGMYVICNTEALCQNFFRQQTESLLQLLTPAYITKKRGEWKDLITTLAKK", "test": "human SENP8 protease inhibitors, primary screen, biochemical, fluorescence, Nedd8 protein substrate, uHTS (AID 602440)", "conditions": "recombinant SENP8, Nedd8 substrate fluorescence; at 20 µM; stronger effect = higher value"}
{"smiles": "C/C(=N\\NC(=O)CCn1nc(C)cc1C)C(C)(C)C", "inhibition": "13.5% (inactive)"}
{"smiles": "CCC(=O)c1ccc(OCC(=O)OCC(=O)N2CCc3ccccc3C2)cc1", "inhibition": "18.9% (inactive)"}
{"smiles": "Cc1cc([N+](=O)[O-])c(N2CCC[C@@H]2C(=O)O)c([N+](=O)[O-])c1", "inhibition": "2.1% (inactive)"}
{"smiles": "CN(CC(=O)NNC(=O)CNC(=O)c1ccccc1Cl)S(=O)(=O)c1ccc(Cl)cc1", "inhibition": "10.1% (inactive)"}
{"smiles": "COC(=O)c1ccccc1NC(=O)C1CCN(C(=O)N2CCOc3ccccc32)CC1", "inhibition": "-37.2% (inactive)"}
{"smiles": "O=C(NCCC1CCCCN1S(=O)(=O)c1ccccc1)C(=O)NCC1CCCO1", "note": "(stereo unspecified)", "inhibition": "7.7% (inactive)"}
{"smiles": "CC(C)(C)n1c(=O)[nH]c2c(c1=O)CCC2", "inhibition": "16.6% (inactive)"}
{"smiles": "O=C(Cn1cc(-c2nnnn2-c2ccc(Cl)cc2)c(=O)c2ccccc21)c1ccccc1", "inhibition": "26.2% (inactive)"}
{"smiles": "CCOC(=O)c1c(CC(C)C)csc1/N=C/C1=C(O)CCCC1=O", "inhibition": "-55.6% (inactive)"}
{"smiles": "CC1(C)CC(=O)C(N=Nc2c(F)cccc2F)=C(O)C1", "inhibition": "24.6% (inactive)"}
{"smiles": "CC1CCCC(NC(=O)c2cccc(N3CCCC3=O)c2)C1C", "note": "(stereo unspecified)", "inhibition": "-12.1% (inactive)"}
{"smiles": "CCCCNC(=O)C[C@@H]1C[C@@]2(C(=O)OC)CC(C)(C)CC=C2N(Cc2ccco2)C1=O", "inhibition": "6% (inactive)"}
{"smiles": "CCOc1cc(NC(=O)c2ccccc2C(=O)O)c(OCC)cc1NC(=O)c1ccccc1F", "inhibition": "50.6% (active)"}
{"smiles": "CCOc1ccc(NC(=O)CCNC(=O)c2ccc(Br)cc2)cc1", "inhibition": "0.3% (inactive)"}
{"smiles": "CNC(=O)COc1ccc(S(=O)(=O)Nc2ccccc2)cc1", "inhibition": "3.4% (inactive)"}
{"smiles": "Cc1ccc(-c2nn(-c3cccc(F)c3)cc2CNCCc2ccncc2)o1", "inhibition": "-178% (inactive)"}
{"smiles": "C=CCn1c(SCC(=O)c2ccc(Br)cc2)nnc1C(C)NC(=O)Cc1ccc(OC)cc1", "note": "(stereo unspecified)", "inhibition": "1.1% (inactive)"}
{"smiles": "CN(C)c1nc(NN)nc(Nc2ccc(F)cc2)n1", "inhibition": "12.3% (inactive)"}
{"smiles": "COc1cc(C(F)(F)F)c(C(=O)N(C)c2ccc(Cl)cc2)cn1", "inhibition": "-0.9% (inactive)"}
{"smiles": "O=C(Nc1ccccc1C(F)(F)F)N1CCCC1c1cccnc1", "note": "(stereo unspecified)", "inhibition": "6.2% (inactive)"}
{"smiles": "CCOc1ccc(C(c2c(C)[nH][nH]c2=O)c2c(C)[nH][nH]c2=O)cc1OCC", "inhibition": "53.9% (active)"}
{"smiles": "NCCCCC(C(=O)O)N(C(=O)OCc1ccccc1)C(=O)OCc1ccccc1", "note": "(stereo unspecified)", "inhibition": "15.2% (inactive)"}
{"smiles": "Cc1ccc(N=Nc2c(C)[nH]n(-c3ccccc3)c2=O)cc1", "inhibition": "35.1% (active)"}
{"smiles": "Cc1cc(NC(=O)CN2C(=O)NC(CCc3ccccc3)C2=O)no1", "note": "(stereo unspecified)", "inhibition": "12.2% (inactive)"}
{"smiles": "Cc1cc(C)cc(N(CC(=O)NC2CCCC2)C(=O)CCC(=O)Nc2nccs2)c1", "inhibition": "10.9% (inactive)"}
{"smiles": "O=[N+]([O-])c1ncc(Br)cc1Nc1ccccc1", "inhibition": "22.6% (inactive)"}
{"smiles": "Cc1ccc2c(c1)-c1c(ssc1=S)C(C)(C)N2C(=O)CN1C(=O)c2ccccc2C1=O", "inhibition": "50% (active)"}
{"smiles": "COc1ccc(/C=C2/C(=O)N(c3ccccc3)N=C2C)c(OC)c1", "inhibition": "53.8% (active)"}
{"smiles": "CS(=O)(=O)c1ccc(C(=O)OCC(=O)NNC(=O)COc2ccc(Cl)cc2)cc1", "inhibition": "11.8% (inactive)"}
{"smiles": "CCN(CC)CCOC(=O)c1ccc(NC(=O)CNC(=O)c2ccccc2)cc1", "inhibition": "7% (inactive)"}
{"smiles": "COc1cc(C(=O)NC2CCN(Cc3ccccc3)CC2)cc(Cl)c1OC(C)C", "inhibition": "3.3% (inactive)"}
{"smiles": "COc1ccc(C2(C)NC(=O)N(CC(=O)c3ccc4c(c3)OCO4)C2=O)cc1", "note": "(stereo unspecified)", "inhibition": "-8.5% (inactive)"}
{"smiles": "O=C(CN1CCN(c2cccc(Cl)c2)CC1)Nc1ccc(S(=O)(=O)N2CCOCC2)cc1", "inhibition": "15% (inactive)"}
{"smiles": "CN(C)S(=O)(=O)c1cccc(-c2nn(-c3ccccc3)cc2/C=C2\\SC(=S)N(CC(=O)O)C2=O)c1", "inhibition": "44% (active)"}
{"smiles": "COCCCNC(=O)CNC(=S)N(Cc1cc(OC)c(OC)c(OC)c1)C1CCCC1", "inhibition": "4.9% (inactive)"}
{"smiles": "O=C(NCc1ccccc1)C(=O)NCC1OCCN1S(=O)(=O)c1ccc(Br)cc1", "note": "(stereo unspecified)", "inhibition": "0.6% (inactive)"}
{"smiles": "NC1=CC(=O)C(=O)c2cccnc21", "inhibition": "95% (active)"}
{"smiles": "CCc1cc2c(SCC(=O)Nc3ncc(Cl)c(C)c3Cl)ncnc2s1", "inhibition": "-2.9% (inactive)"}
{"smiles": "O=C(CN(C(=O)CNC(=O)c1cccs1)c1cccc(F)c1)NC1CCCCC1", "inhibition": "11.2% (inactive)"}
{"smiles": "CCCCC1=CC2=CC(=O)C(C)(OC(=O)CC)C(=O)C2=CN1CCCOC(C)C", "note": "(stereo unspecified)", "inhibition": "-190% (inactive)"}
{"smiles": "COc1ccc(C(=O)C(C)OC(=O)c2cccc(S(=O)(=O)Nc3c(C)n(C)n(-c4ccccc4)c3=O)c2)cc1", "note": "(stereo unspecified)", "inhibition": "5.8% (inactive)"}
{"smiles": "CCN(CC(=O)NC1CCS(=O)(=O)C1)S(=O)(=O)c1ccccc1", "note": "(stereo unspecified)", "inhibition": "3.6% (inactive)"}
{"smiles": "O=C(CCNC(=O)c1ccc(Br)cc1)NCC(c1ccco1)N1CCCCC1", "note": "(stereo unspecified)", "inhibition": "10.5% (inactive)"}
{"smiles": "Cn1nc(C(F)(F)F)cc1-c1ccc(/C=C(\\C#N)C(=O)c2cccc(C(F)(F)F)c2)s1", "inhibition": "-159% (inactive)"}
{"smiles": "Cc1ccc2c(Cl)c(C(=O)Nc3nn[nH]n3)sc2c1", "inhibition": "-0.2% (inactive)"}
{"smiles": "O=C1Nc2ccc([N+](=O)[O-])cc2C1=Nc1cccc(CO)c1", "inhibition": "65.6% (active)"}
{"smiles": "CCCCN(CC(=O)NC(C)(C)C)C(=O)C(=O)Nc1ccc2c(c1)OCCO2", "inhibition": "17% (inactive)"}
{"smiles": "COc1ccc(C(=O)NN2C(=O)C3C(c4ccccc4)C=CC(c4ccccc4)C3C2=O)cc1", "note": "(stereo unspecified)", "inhibition": "7% (inactive)"}
{"smiles": "CC1(C)C2CCC1(C)C(OC(=O)c1ccc(O)cc1)C2", "note": "(stereo unspecified)", "inhibition": "40.5% (active)"}
{"smiles": "CN(C)c1ccc(/C=C2\\NC(=S)N(Cc3ccccc3)C2=O)cc1", "inhibition": "46.7% (active)"}
{"smiles": "COc1ccc(-c2c(C)nn3c(N4CCC(C(=O)N5CCCCC5)CC4)cc(C)nc23)cc1OC", "inhibition": "-21.1% (inactive)"}
{"smiles": "CCN(C(=O)COc1cccnc1[N+](=O)[O-])C1CCS(=O)(=O)C1", "note": "(stereo unspecified)", "inhibition": "11.8% (inactive)"}
{"smiles": "O=C(NCCCN1CCN(c2ccc(F)cc2)CC1)Nc1ccc([N+](=O)[O-])cc1", "inhibition": "44.8% (active)"}
{"smiles": "OC(COCC1COc2ccccc2O1)CN1CCN(c2ccc(F)cc2)CC1", "note": "(stereo unspecified)", "inhibition": "16.7% (inactive)"}
{"smiles": "COC(=O)C1=C(C)N(C)C(=S)NC1c1cc(OC)ccc1OC", "note": "(stereo unspecified)", "inhibition": "10% (inactive)"}
{"smiles": "CCN(CC)S(=O)(=O)c1ccc2c3c(cccc13)C(=O)S2", "inhibition": "-49.2% (inactive)"}
{"smiles": "COC(=O)C1=C(C(=O)c2ccc(C)cc2)C(c2ccccc2)n2nnnc2N1", "note": "(stereo unspecified)", "inhibition": "44.3% (active)"}
{"smiles": "CC(C)C(NC(=O)c1c(F)cccc1F)C(=O)NCc1ccncc1", "note": "(stereo unspecified)", "inhibition": "-7.7% (inactive)"}
{"smiles": "C[C@@H](O)c1nc2ccccc2n1N", "inhibition": "19% (inactive)"}
{"smiles": "OC(c1ccccc1)C(CN1CCOCC1)c1ccccc1", "note": "(stereo unspecified)", "inhibition": "9.9% (inactive)"}
{"smiles": "CN(C)c1ccc(/C=C/C(=O)c2ccc(O)cc2)cc1[N+](=O)[O-]", "inhibition": "47.5% (active)"}
{"smiles": "CCCCNS(=O)(=O)CCNCc1ccccc1OC", "inhibition": "5.2% (inactive)"}
{"smiles": "Cc1cc(C)c(/C=C2\\C(=O)Nc3ccccc32)[nH]1", "inhibition": "59.5% (active)"}
{"smiles": "C/C=C/C=C/C(=O)O", "inhibition": "11.5% (inactive)"}
{"smiles": "COc1c(F)c(F)c(C(=O)O)c(Nc2ccccc2C)c1F", "inhibition": "4.1% (inactive)"}
{"smiles": "COc1ccc(/C=C2/C(=O)OCc3cc(OC)c(OC)cc32)c(OC)c1", "inhibition": "20.7% (inactive)"}
{"smiles": "Cc1ccc(S(=O)(=O)N(CC(=O)NN=C2CCN(C)CC2)c2ccc(F)cc2)cc1", "inhibition": "10.4% (inactive)"}
{"smiles": "CC1(C)C2CCC1(C)C(OC(=O)CCn1ccnc1)C2", "note": "(stereo unspecified)", "inhibition": "22.1% (inactive)"}
{"smiles": "CCOC(=O)c1c(C)[nH]c2c1-c1ccccc1C(=O)C2=O", "inhibition": "121% (active)"}
{"smiles": "Cn1c2ccccc2n2c(=O)c(=O)n(CC(=O)c3ccc(F)cc3)nc12", "inhibition": "-7.8% (inactive)"}
{"smiles": "Cc1cc(C)nc(SCc2nnc(SCC(=O)OC3CCCCC3)o2)n1", "inhibition": "6.5% (inactive)"}
{"smiles": "Cn1c2c(c(=O)n(C)c1=O)C(c1ccc(O)cc1)Nc1ccccc1O2", "note": "(stereo unspecified)", "inhibition": "23% (inactive)"}
{"smiles": "Cc1cc(O)c(NC(=O)c2ccc(C)c([N+](=O)[O-])c2)cc1C", "inhibition": "3.9% (inactive)"}
{"smiles": "COc1ccc(-c2[nH][nH]c(=O)c2NC(=O)c2ccc([N+](=O)[O-])cc2)cc1", "inhibition": "60.2% (active)"}
{"smiles": "O=C(O)c1cc(S(=O)(=O)Nc2ccc3cn[nH]c3c2)ccc1Br", "inhibition": "-90.8% (inactive)"}
{"smiles": "O=C(Nc1ccc2c(c1)[C@@H]1C[C@@H](CC(=O)N3CCCCC3)O[C@@H](CO)[C@@H]1O2)NC1CCCCC1", "inhibition": "15.5% (inactive)"}
{"smiles": "C[C@H]1CN([C@@H](C)CO)C(=O)CCCn2cc(nn2)CO[C@@H]1CN(C)S(=O)(=O)c1ccc(-c2ccccc2)cc1", "inhibition": "12.7% (inactive)"}
{"smiles": "COC(=O)C1=C(C(=O)OC)C(c2cc([N+](=O)[O-])ccc2O)c2sc(=O)[nH]c2S1", "note": "(stereo unspecified)", "inhibition": "38.8% (inactive)"}
{"smiles": "Cc1nc(SCC(=O)c2ccccc2)c([N+](=O)[O-])[nH]1", "inhibition": "41.9% (active)"}
{"smiles": "O=C(COC(=O)c1ccc(Br)o1)NC12CC3CC(CC(C3)C1)C2", "inhibition": "10% (inactive)"}
{"smiles": "CCc1ccc(-c2nnn(Cc3nc4ccccc4s3)n2)cc1", "inhibition": "14% (inactive)"}
{"smiles": "Nc1cccc(S(=O)(=O)Nc2ccc(SC(F)F)cc2)c1", "inhibition": "5.2% (inactive)"}
{"smiles": "O=C(C[C@H]1C(=O)N(c2ccc(F)c(F)c2)C[C@@H]1Cc1ccccc1)Nc1ccccc1", "inhibition": "1.6% (inactive)"}
{"smiles": "COC(=O)CCCC1=CC2=C(c3ccccc3)C(=O)C(C)(OC(=O)C3CCCC3)C(=O)C2=CN1c1ccc(OC)cc1", "note": "(stereo unspecified)", "inhibition": "-154% (inactive)"}
{"smiles": "CCOc1cc(/C=N/NC(=O)c2ccncc2)cc(Br)c1O", "inhibition": "19.2% (inactive)"}
{"smiles": "C#CCOc1ccccc1/C=C1/C(=O)ON=C1C", "inhibition": "13.5% (inactive)"}
{"smiles": "Cc1ccc(S(=O)(=O)N2CCN(S(=O)(=O)N3CCOCC3)CC2)cc1", "inhibition": "6.5% (inactive)"}
{"smiles": "CCOC(=O)c1ccc(N2C(=O)CC(N3CC(C)OC(C)C3)C2=O)cc1", "note": "(stereo unspecified)", "inhibition": "14% (inactive)"}
{"smiles": "CN(Cc1ccccc1)C(=O)CCNC(=O)Cn1cnc2ccccc2c1=O", "inhibition": "16.4% (inactive)"}
{"smiles": "Cc1ccc(NC(=O)CN(C)C(=O)c2cccc(S(=O)(=O)N3CCCC3)c2)cc1", "inhibition": "18.7% (inactive)"}
{"smiles": "Cc1sc2ccccc2c1CNC[C@H]1O[C@@H](n2ccc(=O)[nH]c2=O)[C@H](O)[C@@H]1O", "inhibition": "50.2% (active)"}
